{"source": "PubChem BioAssay (Tox21)", "note": "Records with an inconclusive call do not appear. Values without a mark were called inactive. Active and inactive are the calls of the source. Calls follow the shape of the dose curve; as a rule, active = well fitted cell-killing curve with a large enough effect in the repeat runs; inconclusive = weak or mixed curves, or effect the other way; inactive = no such curve, though single readings can be large or run the other way. % is scaled to controls: 0 for no effect and ±100 for the full control effect; potency is read from the fitted curve at half-maximal effect.", "data": [{"assay": "qHTS assay to identify small molecule agonists of the estrogen receptor alpha (ER-alpha) signaling pathway in the presence of an antagonist - cell viability counter screen (AID 1259386);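 also: cells exposed to compounds for 22 h at 37 °C before the viability read; nearly all actives have a fitted effect of over 30% in size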", "details": "VM7Luc4E2 viability, CellTiter-Fluor fluorescence, 22 h; series mostly up to 92.4 µM; activity change, negative = cytotoxicity: at the top concentration", "outline": "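Fluorescent CellTiter-Fluor viability signal from VM7Luc4E2 cells, with the reagent added during the final hour of a 22hr compound exposure at 37C in the presence of 10.0nM ICI-182,780.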", "values": [{"compound": "CO[C@H]1C=CO[C@@]2(C)Oc3c(C)c(O)c4c(O)c(cc(O)c4c3C2=O)NC(=O)/C(C)=C\\C=C/[C@H](C)[C@H](O)[C@@H](C)[C@@H](O)[C@@H](C)[C@H](OC(C)=O)[C@@H]1C", "Potency": "38.8 µM (active)"}, {"compound": "CCO[Si](CCCSSSSCCC[Si](OCC)(OCC)OCC)(OCC)OCC", "activity change, negative = cytotoxicity": "-2.71%"}, {"compound": "CCCCN(CCCC)CCC(O)c1cc2c(Cl)cc(Cl)cc2c2cc(C(F)(F)F)ccc12", "note": "(stereo not drawn)", "activity change, negative = cytotoxicity": "0.0306% [at 42.5 µM]"}, {"compound": "O=C1NCCN1CCN1CCC(c2cn(-c3ccc(F)cc3)c3ccc(Cl)cc23)CC1", "activity change, negative = cytotoxicity": "-10.2% [at 42.5 µM]"}, {"compound": "CCCCCCCCCC(=O)N(C)C", "activity change, negative = cytotoxicity": "0.587%"}, {"compound": "C=CC(=O)OCCOCC(CC)(COCCOC(=O)C=C)COCCOC(=O)C=C", "Potency": "35.8 µM (active)"}, {"compound": "N#CSCSc1nc2ccccc2s1", "activity change, negative = cytotoxicity": "1.94%"}, {"compound": "O=C(Nc1ccc(Cl)c(Cl)c1)c1cc(Cl)cc(Cl)c1O", "Potency": "7.7 µM (active)"}, {"compound": "CCC(C)c1cc([N+](=O)[O-])cc([N+](=O)[O-])c1OC(=O)OC(C)C", "note": "(stereo not drawn)", "Potency": "54.5 µM (active)"}, {"compound": "O[C@@H](c1cc(C(F)(F)F)nc2c(C(F)(F)F)cccc12)[C@H]1CCCCN1", "activity change, negative = cytotoxicity": "9.15% [at 42.5 µM]"}, {"compound": "CCC(C)(C)c1cc(O)c(C(C)(C)CC)cc1O", "activity change, negative = cytotoxicity": "1.52%"}, {"compound": "CN1CCN(C2Cc3ccccc3Sc3ccc(Cl)cc32)CC1", "note": "(stereo not drawn)", "activity change, negative = cytotoxicity": "1.35% [at 42.5 µM]"}, {"compound": "Cc1ccc(-n2[nH]c(C)c(N=Nc3cccc(-c4cccc(C(=O)O)c4)c3O)c2=O)cc1C", "Potency": "29.8 µM (active)"}, {"compound": "CCCCOc1ccc(C(=O)CCN2CCCCC2)cc1", "activity change, negative = cytotoxicity": "-5.15% [at 42.5 µM]"}, {"compound": "CC(=O)OC(OC(C)=O)c1ccc([N+](=O)[O-])o1", "Potency": "49.4 µM (active)"}, {"compound": "CCC1(c2cnc[nH]2)Cc2ccccc2C1", "activity change, negative = cytotoxicity": "-4.5% [at 42.5 µM]"}, {"compound": "CCN(CC)CCNc1ccc(CO)c2sc3ccccc3c(=O)c12", "Potency": "10.6 µM (active)"}, {"compound": "CN(C)CCCN1c2ccccc2Sc2ccc(C(F)(F)F)cc21", "activity change, negative = cytotoxicity": "-6.76% [at 42.5 µM]"}, {"compound": "Oc1ccc(-c2ccc(O)cc2)cc1", "activity change, negative = cytotoxicity": "-2.41%"}, {"compound": "Cc1c(C)n(Cc2ccccc2)c2ccc(C(=O)OCCN(C)C)cc12", "activity change, negative = cytotoxicity": "-9.99% [at 42.5 µM]"}, {"compound": "Nc1cc(Cl)c([N+](=O)[O-])cc1O", "Potency": "54 µM (active)"}, {"compound": "CCCCCCCCCCOCC(O)CN", "note": "(stereo not drawn)", "activity change, negative = cytotoxicity": "6.75% [at 42.5 µM]"}, {"compound": "C[C@@]12C(=O)OC(=O)[C@]1(C)C1CCC2O1", "activity change, negative = cytotoxicity": "-13.7% [at 42.5 µM]"}]}]}
